Results from PubChem BioAssay.
Results filed as inconclusive are left out. Calls of active or inactive are those of the source. Unless noted, how the calls were made is not given here. Peptide text beside a SMILES is read from it.

Tests used:
[1] = target: Pantothenate synthetase (Mycobacterium tuberculosis (strain ATCC 25618 / H37Rv)) (UniProt P9WIL5); test: Recombinant Mtb pantothenate synthetase (PanC) inhibitors, coupled enzyme, confirmatory (AID 375); conditions: coupled enzyme assay; at 10 µM, stronger effect = higher value;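 further: 0% = full reaction with vehicle and 100% = no enzyme background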
[2] = SK-BR-3 cell growth inhibitors, pilot screen, 24 h, human (AID 572;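 active means viability at or below 10% of carrier control in both of two separate runs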;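 further: compound exposure lasted between 18 and 24 h rather than exactly 24 h; 100% = carrier-treated control wells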); conditions: SK-BR-3 viability, CellTiter-Glo luminescence, at 10 µM, stronger effect = lower value
[3] = growth inhibitors of H69AR lung tumor, primary screen, human, duplicate replicates (AID 580;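 active means viability at or under a set limit in both replicates, limit being median viability minus 3 SD, cut at about 48% in these data, passing the limit was not always enough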;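 further: 100% = mean luminescence of untreated wells and 0% = no signal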); conditions: H69AR lung tumor cells viability, ATP luminescence, 72 h; at 10 µM; stronger effect = lower value
[4] = reversal of MRP1-mediated doxorubicin resistance, pilot screen, H69AR cells, doxorubicin co-treatment (AID 601;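 active means viability loss from added drug above about 55%, and viability with drug at most 40%, in both replicates, limit read from the data, passing the limit was not always enough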); conditions: CellTiter-Glo, 72 h, at 10 µM; for differential viability (reversal): stronger effect = higher value
[5] = 384-well plate pilot, post-Golgi transport modulator project, inhibition of yeast transport mutant growth (AID 636; in the data active means inhibition above about 31%); conditions: absorbance 615 nm, about 18 h, stronger effect = higher value
[6] = growth suppression of yeast trafficking mutant, preliminary HTS, modulators of trafficking downstream of Golgi apparatus project, 1536-format plate, OD 615 nm (AID 637; in the data active means inhibition above about 30%); conditions: yeast transport mutant growth, absorbance 615 nm, 18 h; stronger effect = higher value
[7] = HUVEC growth inhibition – cell-based, human, primary screen (AID 575;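 active means viability at or below 30% in both replicate assays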;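 further: 100% = median of untreated cell wells with 0.1% DMSO on each plate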); conditions: HUVEC proliferation, CellTiter-Glo luminescence, 72 h; at 10 µM; stronger effect = lower value
[8] = OD615 S. cerevisiae growth inhibition, permissive medium, pilot counter-assay, permissive growth control for S. cerevisiae lifespan shortening project (AID 705;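 active means growth inhibition above 25% in both replicates, a cutoff set 3 SD above the mean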); conditions: OD615, 24 h, at 10 µM, stronger effect = higher value
[9] = Restrictive medium S. cerevisiae growth inhibition, OD615, pilot screen of yeast lifespan reduction project, restrictive growth control (AID 706;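 active means growth inhibition above a set limit, 3 SD over mean compound inhibition, in both replicates, cut at about 43% in these data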;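 further: modified DeaD lifespan yeast strain shifted to restrictive glucose medium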); conditions: OD615, 48 h, at 10 µM, stronger effect = higher value
[10] = viability gain of MRP-1-high H69AR cells under doxorubicin, pilot screen, MRP-1 activator project, CellTiter-Glo, duplicate (AID 807;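 active means viability increase at or above a cutoff of the median across tested compounds plus 3 SD, cut at about 8.5% in these data, passing the limit was not always enough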;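 further: compound pretreatment 18-22 h then 72 h combined with doxorubicin; 0% = doxorubicin alone and 100% = vehicle without doxorubicin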); conditions: H69AR viability with doxorubicin, CellTiter-Glo luminescence; at 10 µM; stronger effect = higher value
[11] = growth suppression of beta-catenin knockout HCT116, pilot screen, human colon tumor cells (AID 823;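 active means cell viability at or below a set limit in both duplicate runs, the limit being the all-compound median minus 4 SD, cut at about 23% in these data, passing the limit was not always enough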;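 further: 0% = wells killed by 20 µM Hyamine and 100% = untreated DMSO cell wells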); conditions: CellTiter-Glo, 60 h, at 10 µM, stronger effect = lower value
[12] = growth suppression of PTEN-deleted HCT116, pilot screen, cell-based, HCT116 clonal line, CellTiter-Glo (AID 824;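 active means viability at or below 27.92% in each of two runs, the all-compound median minus 4 SD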;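 further: 0% = 20 µM Hyamine control and 100% = vehicle cell control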); conditions: 60 h, at 10 µM, stronger effect = lower value
[13] = inhibitors of the yeast RAM network, pilot screen, dse1pr::URA3 reporter, 5-FOA selection (AID 869;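 active means inhibition over a set limit, the all-compound mean plus 3 SD, in both replicate runs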;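 further: 0% = DMSO wells with no growth and 100% = 10 µM 1-NA-PP1 with full growth; RAM network block rescues cells from 5-FOA so hits raise OD615 growth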); conditions: S. cerevisiae dse1pr::URA3 5-FOA growth, OD615, 2 d, at 10 µM, stronger effect = higher value
[14] = H69AR cells + 2 uM doxorubicin, measured here: viability with 2 uM doxorubicin, stronger effect = lower value
[15] = H69AR cells, compound alone cytotoxicity

Sequence of Pantothenate synthetase (Mycobacterium tuberculosis (strain ATCC 25618 / H37Rv)) (P9WIL5 whole entry, looked up): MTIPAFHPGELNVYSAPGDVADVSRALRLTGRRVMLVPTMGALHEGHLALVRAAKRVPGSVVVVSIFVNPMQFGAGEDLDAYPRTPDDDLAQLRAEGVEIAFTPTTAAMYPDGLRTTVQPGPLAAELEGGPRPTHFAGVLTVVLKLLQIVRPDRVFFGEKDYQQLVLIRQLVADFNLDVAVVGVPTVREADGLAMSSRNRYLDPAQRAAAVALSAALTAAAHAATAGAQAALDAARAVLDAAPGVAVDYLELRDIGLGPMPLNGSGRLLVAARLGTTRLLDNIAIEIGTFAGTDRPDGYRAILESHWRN

SMILES	inhibition [1]	viability [2]	viability [3]	differential viability (reversal) ([4]; H69AR cells + 2 uM doxorubicin)	viability [4, 14] [%]	viability [4, 15] [%]	inhibition [5]	inhibition [6]	viability [7]	growth inhibition [8]	growth inhibition [9]	viability increase [10]	viability [11]	viability [12]	inhibition [13]
C[C@H]1CCCC(=O)CCCCCc2cc(O)cc(O)c2C(=O)O1	2% (inactive)	107% (inactive)	87.3% (inactive)	-23% (inactive)	110	87.3	0.26% (inactive)	-1.83% (inactive)	–	–	–	–	–	–	–
CCC(C(=O)N1CCC2(CC1)OCCO2)c1ccccc1 (stereo not given)	0% (inactive)	–	93% (inactive)	13.2% (inactive)	79.8	93	-6.4% (inactive)	1.43% (inactive)	102% (inactive)	–	–	–	–	–	–
C=CCN1C(=O)C2(C(C(=O)OCC)=C(N)Oc3c2c(=O)oc2ccccc32)c2ccccc21 (stereo not given)	0% (inactive)	61% (inactive)	98.2% (inactive)	-10.5% (inactive)	109	98.2	0.27% (inactive)	1.45% (inactive)	108% (inactive)	–	–	–	–	–	–
COc1ccc(CCn2c(O)c(C=NCCCN(C)C)c(=O)[nH]c2=O)cc1OC	0% (inactive)	–	98.1% (inactive)	3.64% (inactive)	94.5	98.1	-4% (inactive)	-1.59% (inactive)	103% (inactive)	–	–	–	–	–	–
CCOC(=O)c1c(N)n(Cc2ccco2)c2nc3ccccc3nc12	–	–	–	–	–	–	–	–	–	-1.25% (inactive)	0.175% (inactive)	-6.16% (inactive)	83.3% (inactive)	74% (inactive)	1.18% (inactive)
CCCCn1c(O)c(C(C)=NC(Cc2c[nH]c3ccccc23)C(=O)OC)c(=O)[nH]c1=O (stereo not given)	1% (inactive)	91% (inactive)	96.5% (inactive)	2.8% (inactive)	93.7	96.5	-4.93% (inactive)	-2.1% (inactive)	84.5% (inactive)	–	–	–	–	–	–
CC(C)[C@@]1(NC(=O)[C@@H]2C[C@@H]3c4cccc5[nH]cc(c45)C[C@H]3N(C)C2)O[C@@]2(O)[C@@H]3CCCN3C(=O)[C@H](Cc3ccccc3)N2C1=O	4% (inactive)	111% (inactive)	73.8% (inactive)	-3.47% (inactive)	77.3	73.8	-1.56% (inactive)	-1.67% (inactive)	4.38% (active)	–	–	–	–	–	–
O=C(CN1CCN(Cc2cccc(Cl)c2)C1=O)N1CCC2(CC1)OCCO2	2% (inactive)	–	89.5% (inactive)	-2.12% (inactive)	91.7	89.5	-3.12% (inactive)	-2.7% (inactive)	87.6% (inactive)	–	–	–	–	–	–
Cc1cccc(-n2c(O)c(C=NCCCN3CCOCC3)c(=O)[nH]c2=O)c1C	2% (inactive)	–	105% (inactive)	14.8% (inactive)	90.7	105	0.8% (inactive)	-2.7% (inactive)	100% (inactive)	–	–	–	–	–	–
O=C(CN1C2CCC1CC(O)(c1cccnc1)C2)Nc1ccc2c(c1)OCO2 (stereo not given)	11% (inactive)	72% (inactive)	91.3% (inactive)	2.46% (inactive)	88.8	91.3	-6.53% (inactive)	3.44% (inactive)	90.2% (inactive)	–	–	–	–	–	–
O=c1[nH]c2ccccc2n1C1CCN(CCCC(c2ccc(F)cc2)c2ccc(F)cc2)CC1	5% (inactive)	–	–	-0.46% (inactive)	1.62	1.16	–	–	2.55% (active)	–	–	–	–	–	–
O=c1[nH]c2ccccc2n1CCCN1CCC(n2c(=O)[nH]c3cc(Cl)ccc32)CC1	0% (inactive)	91% (inactive)	76% (inactive)	-6.47% (inactive)	82.5	76	-2.47% (inactive)	-0.17% (inactive)	97.8% (inactive)	–	–	–	–	–	–
Cc1ccc2c(c1)[C@@H]1CN(C)CC[C@@H]1N2C(=O)Nc1cccc(C(F)(F)F)c1	9% (inactive)	–	69.9% (inactive)	-8.21% (inactive)	78.1	69.9	1.45% (inactive)	1.15% (inactive)	–	–	–	–	–	–	–
C[C@H]1CCC/C=C/C2C[C@H](O)CC2[C@H](O)/C=C/C(=O)O1 (stereo not given in full)	0% (inactive)	120% (inactive)	–	0.59% (inactive)	1.34	1.93	-2.08% (inactive)	0% (inactive)	7.17% (active)	–	–	–	–	–	–
COc1ccc(CCn2c(O)c(C=NCc3cccnc3)c(=O)[nH]c2=O)cc1OC	0% (inactive)	63% (inactive)	95.4% (inactive)	1.12% (inactive)	94.3	95.4	-4.67% (inactive)	1.97% (inactive)	118% (inactive)	–	–	–	–	–	–
CNP1(NC)=NC(C(F)(F)F)=NC(C(F)(F)F)=N1	3% (inactive)	95% (inactive)	98.1% (inactive)	6.97% (inactive)	91.2	98.1	-6.99% (inactive)	4.36% (inactive)	124% (inactive)	–	–	–	–	–	–
O=C1c2ccccc2C(=O)N1Cc1nc2ccccc2c(=O)n1-c1ccc(Br)cn1	–	–	–	–	–	–	–	–	–	-8.78% (inactive)	-3.02% (inactive)	0.3% (inactive)	98.4% (inactive)	99.3% (inactive)	1.44% (inactive)
CC1(C)CC(=O)C=C(NCCN2CCN(C(=O)Cc3ccc(Cl)cc3)CC2)C1	2% (inactive)	–	92.4% (inactive)	-3.5% (inactive)	95.9	92.4	-0.79% (inactive)	-2.06% (inactive)	109% (inactive)	–	–	–	–	–	–
N=C(N)c1c(O)n(C2CCCCC2)c(=O)n(C2CCCCC2)c1=O	0% (inactive)	–	2.02% (active)	0.155% (inactive)	1.86	2.02	-9.32% (inactive)	7.14% (inactive)	2.35% (active)	–	–	–	–	–	–
CC(C)C[C@H](NC(=O)[C@@H]1CCCN1C(=O)[C@@H](N)Cc1ccc(O)cc1)C(=O)NCC(N)=O (H-YPLG-NH2)	0% (inactive)	105% (inactive)	97.6% (inactive)	0.84% (inactive)	96.8	97.6	-2.73% (inactive)	0.33% (inactive)	96.2% (inactive)	–	–	–	–	–	–
CNCCc1c[nH]c2ccccc12	0% (inactive)	127% (inactive)	84.5% (inactive)	-20.1% (inactive)	105	84.5	-0.39% (inactive)	12% (inactive)	85.9% (inactive)	–	–	–	–	–	–
CN(C)CCN=Cc1c(O)n(-c2cccc3ccccc23)c(=O)[nH]c1=O	6% (inactive)	–	105% (inactive)	11.9% (inactive)	92.8	105	-5.87% (inactive)	1.9% (inactive)	103% (inactive)	–	–	–	–	–	–
CCC(C)NC(=O)c1c(N)n(CC2CCCO2)c2nc3ccccc3nc12 (stereo not given)	0% (inactive)	93% (inactive)	–	-8.02% (inactive)	61.5	53.4	-0.4% (inactive)	4.92% (inactive)	53.4% (inactive)	–	–	–	–	–	–
